Assay results from the supplement of paper PMC10849652.
The full data set covers some 8,800 targets. This sample favours those with a hit. About 0.5% of all pairs of compound and target were hits.

Legend:
Test in all cases: log2 fold change, soluble protein after heating vs DMSO (PISA); higher = thermal stabilisation; K562 lysate, 10 uM; active = over 0.2 and 3.5 SD of the protein, either way, in both replicates (recomputed)
[1] = compound: Cc1sc2c(c1C)C(c1ccc(Cl)cc1)=N[C@@H](CC(=O)OC(C)(C)C)c1nnc(C)n1-2
Procedure, shortened: (§1)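 Log-two fold change in thermal stability relative to solvent controls is reported from duplicates. For each sample, crude K562 extract from dounce-homogenised pellets in PBS pH 7.4 with 1 mM MgCl2, at 1 mg/mL protein, was treated with 10 μM compound for 30 min. Aliquots heated for 3 min across 48°C-58°C were pooled, brought to 0.5% NP-40 at 4°C and cleared at 21,000xg for 90 min. The supernatant was quantified by TMTpro 16plex LC-MS/MS with channel sums equalised.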

[2] = compound: c1ccc([C@@H]2C[C@H]2NC2CCNCC2)cc1
Procedure, shortened: as §1

[3] = compound: C1=CC=C(C=C1)[C@H](COC2=CC3=C(C=C2)NC(=O)N3)NC(=O)C4=CC=CN(C4=O)CC5=CC(=C(C=C5)F)F
Procedure, shortened: as §1

[4] = compound: CC1=C(SC2=C1C(=N[C@H](C3=NN=C(N32)C)CC(=O)N)C4=CC=C(C=C4)Cl)C
Procedure, shortened: as §1

[5] = compound: CC1=C2C(=CC=C1)N=C(N(C2=O)C3=CC=CC=C3C)CN4C=NC5=C(N=CN=C54)N
Procedure, shortened: as §1

Measured: log2 fold change

WSB1 (UniProt Q9Y6I7)
Sequence of UniProt Q9Y6I7 (Q9Y6I7 whole entry, looked up): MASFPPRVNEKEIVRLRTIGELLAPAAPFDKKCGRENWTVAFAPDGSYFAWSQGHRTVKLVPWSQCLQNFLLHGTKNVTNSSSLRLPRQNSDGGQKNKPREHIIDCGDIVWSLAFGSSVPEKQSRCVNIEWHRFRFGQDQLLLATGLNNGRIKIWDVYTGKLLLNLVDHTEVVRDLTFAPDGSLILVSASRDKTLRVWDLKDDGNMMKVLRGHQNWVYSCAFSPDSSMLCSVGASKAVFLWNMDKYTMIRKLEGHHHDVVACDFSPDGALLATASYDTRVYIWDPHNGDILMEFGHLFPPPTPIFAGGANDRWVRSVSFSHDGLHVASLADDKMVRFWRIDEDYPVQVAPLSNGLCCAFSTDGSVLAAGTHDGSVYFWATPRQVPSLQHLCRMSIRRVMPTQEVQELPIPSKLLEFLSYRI
inactive: [1] 0.036 | [2] -0.036

VASN (UniProt Q6EMK4)
Sequence of UniProt Q6EMK4 (Q6EMK4 whole entry, looked up): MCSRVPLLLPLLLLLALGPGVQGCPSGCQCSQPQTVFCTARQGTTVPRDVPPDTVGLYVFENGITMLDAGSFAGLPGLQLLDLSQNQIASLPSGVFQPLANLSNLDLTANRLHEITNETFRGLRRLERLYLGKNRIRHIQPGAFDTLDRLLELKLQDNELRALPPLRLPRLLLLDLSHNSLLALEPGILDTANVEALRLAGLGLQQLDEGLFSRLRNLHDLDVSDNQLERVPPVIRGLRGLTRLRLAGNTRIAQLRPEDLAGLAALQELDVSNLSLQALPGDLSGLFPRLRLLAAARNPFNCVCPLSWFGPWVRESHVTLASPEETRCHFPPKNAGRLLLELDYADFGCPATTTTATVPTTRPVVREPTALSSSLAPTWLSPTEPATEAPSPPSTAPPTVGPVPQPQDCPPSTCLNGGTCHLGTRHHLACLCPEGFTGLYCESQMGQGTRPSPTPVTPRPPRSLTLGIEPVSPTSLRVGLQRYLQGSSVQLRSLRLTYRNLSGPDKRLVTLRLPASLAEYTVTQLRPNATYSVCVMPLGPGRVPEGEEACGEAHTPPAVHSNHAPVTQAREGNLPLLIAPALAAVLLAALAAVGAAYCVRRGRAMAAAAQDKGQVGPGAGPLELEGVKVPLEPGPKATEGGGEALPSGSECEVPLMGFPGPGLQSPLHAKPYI
inactive: [1] -0.017

WAS (UniProt P42768)
Sequence of UniProt P42768 (P42768 whole entry, looked up): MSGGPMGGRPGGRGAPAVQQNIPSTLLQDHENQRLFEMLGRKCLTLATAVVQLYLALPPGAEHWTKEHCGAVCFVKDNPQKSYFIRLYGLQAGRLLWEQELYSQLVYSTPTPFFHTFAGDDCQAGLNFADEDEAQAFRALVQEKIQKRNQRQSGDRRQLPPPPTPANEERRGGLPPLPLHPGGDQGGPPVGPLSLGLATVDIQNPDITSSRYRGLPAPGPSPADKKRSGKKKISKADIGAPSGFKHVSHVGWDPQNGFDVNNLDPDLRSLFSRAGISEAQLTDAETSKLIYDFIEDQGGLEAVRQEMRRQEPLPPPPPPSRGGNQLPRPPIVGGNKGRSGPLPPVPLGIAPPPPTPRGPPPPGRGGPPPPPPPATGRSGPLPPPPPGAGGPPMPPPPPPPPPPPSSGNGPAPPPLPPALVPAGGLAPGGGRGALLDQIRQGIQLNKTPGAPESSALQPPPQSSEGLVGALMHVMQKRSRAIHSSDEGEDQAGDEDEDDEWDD
inactive: [3] 0.003 | [4] -0.006 | [1] -0.095 | [2] 0.053

UNC13D (UniProt Q70J99)
Sequence of UniProt Q70J99 (Q70J99 whole entry, looked up): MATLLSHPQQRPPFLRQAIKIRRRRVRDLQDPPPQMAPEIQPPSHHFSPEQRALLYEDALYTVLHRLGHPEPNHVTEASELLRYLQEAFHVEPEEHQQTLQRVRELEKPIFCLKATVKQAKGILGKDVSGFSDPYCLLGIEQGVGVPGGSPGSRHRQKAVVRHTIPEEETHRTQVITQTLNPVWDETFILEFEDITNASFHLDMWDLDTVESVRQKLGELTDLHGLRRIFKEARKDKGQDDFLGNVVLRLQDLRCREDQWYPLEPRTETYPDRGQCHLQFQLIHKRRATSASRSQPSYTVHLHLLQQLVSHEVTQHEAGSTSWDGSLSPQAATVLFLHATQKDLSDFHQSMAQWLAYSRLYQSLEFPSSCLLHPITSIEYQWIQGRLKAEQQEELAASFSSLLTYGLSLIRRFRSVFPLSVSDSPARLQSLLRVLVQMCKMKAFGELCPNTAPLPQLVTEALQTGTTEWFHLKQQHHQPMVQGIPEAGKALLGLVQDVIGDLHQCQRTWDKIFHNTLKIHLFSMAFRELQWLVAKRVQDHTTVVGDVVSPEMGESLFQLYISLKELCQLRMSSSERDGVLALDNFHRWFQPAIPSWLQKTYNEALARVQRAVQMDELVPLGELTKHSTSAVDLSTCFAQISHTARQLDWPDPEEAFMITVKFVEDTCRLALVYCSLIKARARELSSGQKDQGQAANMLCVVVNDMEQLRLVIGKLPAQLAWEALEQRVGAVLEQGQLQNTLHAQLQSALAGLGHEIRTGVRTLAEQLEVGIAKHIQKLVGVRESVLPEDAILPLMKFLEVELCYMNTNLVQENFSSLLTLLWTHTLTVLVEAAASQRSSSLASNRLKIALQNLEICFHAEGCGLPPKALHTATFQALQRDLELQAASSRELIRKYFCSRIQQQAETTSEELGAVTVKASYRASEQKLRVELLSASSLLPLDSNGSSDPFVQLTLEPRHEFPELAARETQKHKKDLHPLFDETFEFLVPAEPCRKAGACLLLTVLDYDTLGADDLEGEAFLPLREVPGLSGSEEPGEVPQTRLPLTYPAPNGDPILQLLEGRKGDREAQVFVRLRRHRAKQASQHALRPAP
inactive: [3] -0.032 | [4] 0.067 | [5] 0.044 | [1] 0.025 | [2] 0.024

ZNF281 (UniProt Q9Y2X9)
inactive: [1] -0.02

VPS37B (UniProt Q9H9H4)
Sequence of UniProt Q9H9H4 (Q9H9H4 whole entry, looked up): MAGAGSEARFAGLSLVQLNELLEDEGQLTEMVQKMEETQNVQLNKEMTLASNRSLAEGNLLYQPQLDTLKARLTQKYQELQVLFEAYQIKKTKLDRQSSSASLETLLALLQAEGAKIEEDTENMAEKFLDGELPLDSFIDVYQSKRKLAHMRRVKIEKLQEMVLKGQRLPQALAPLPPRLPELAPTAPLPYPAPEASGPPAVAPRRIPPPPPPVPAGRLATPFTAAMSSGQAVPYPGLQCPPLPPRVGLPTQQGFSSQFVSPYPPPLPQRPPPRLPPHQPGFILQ
inactive: [3] 0.028 | [4] 0.039 | [5] 0.01 | [1] -0.01 | [2] 0.064

WAC (UniProt Q9BTA9)
Sequence of UniProt Q9BTA9 (Q9BTA9 whole entry, looked up): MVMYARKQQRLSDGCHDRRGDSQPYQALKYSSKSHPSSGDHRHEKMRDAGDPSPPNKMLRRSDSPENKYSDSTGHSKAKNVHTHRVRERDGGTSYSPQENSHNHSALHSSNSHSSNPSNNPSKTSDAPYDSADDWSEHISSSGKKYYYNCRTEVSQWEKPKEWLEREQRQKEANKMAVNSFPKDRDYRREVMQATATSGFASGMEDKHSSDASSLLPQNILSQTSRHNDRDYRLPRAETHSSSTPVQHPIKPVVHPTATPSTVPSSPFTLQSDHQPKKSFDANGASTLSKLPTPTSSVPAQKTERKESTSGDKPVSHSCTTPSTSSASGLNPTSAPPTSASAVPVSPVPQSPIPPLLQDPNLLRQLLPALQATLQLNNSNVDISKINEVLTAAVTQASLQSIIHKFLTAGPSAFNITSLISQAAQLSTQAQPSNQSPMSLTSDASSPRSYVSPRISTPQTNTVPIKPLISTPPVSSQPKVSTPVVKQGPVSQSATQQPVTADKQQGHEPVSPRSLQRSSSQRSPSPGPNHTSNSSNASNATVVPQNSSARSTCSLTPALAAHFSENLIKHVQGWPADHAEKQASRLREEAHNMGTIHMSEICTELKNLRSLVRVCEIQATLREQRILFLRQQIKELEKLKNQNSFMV
inactive: [3] -0.03 | [4] 0.056 | [5] -0.013 | [1] 0.041 | [2] 0.037

VPS16 (UniProt Q9H269)
Sequence of UniProt Q9H269 (Q9H269 whole entry, looked up): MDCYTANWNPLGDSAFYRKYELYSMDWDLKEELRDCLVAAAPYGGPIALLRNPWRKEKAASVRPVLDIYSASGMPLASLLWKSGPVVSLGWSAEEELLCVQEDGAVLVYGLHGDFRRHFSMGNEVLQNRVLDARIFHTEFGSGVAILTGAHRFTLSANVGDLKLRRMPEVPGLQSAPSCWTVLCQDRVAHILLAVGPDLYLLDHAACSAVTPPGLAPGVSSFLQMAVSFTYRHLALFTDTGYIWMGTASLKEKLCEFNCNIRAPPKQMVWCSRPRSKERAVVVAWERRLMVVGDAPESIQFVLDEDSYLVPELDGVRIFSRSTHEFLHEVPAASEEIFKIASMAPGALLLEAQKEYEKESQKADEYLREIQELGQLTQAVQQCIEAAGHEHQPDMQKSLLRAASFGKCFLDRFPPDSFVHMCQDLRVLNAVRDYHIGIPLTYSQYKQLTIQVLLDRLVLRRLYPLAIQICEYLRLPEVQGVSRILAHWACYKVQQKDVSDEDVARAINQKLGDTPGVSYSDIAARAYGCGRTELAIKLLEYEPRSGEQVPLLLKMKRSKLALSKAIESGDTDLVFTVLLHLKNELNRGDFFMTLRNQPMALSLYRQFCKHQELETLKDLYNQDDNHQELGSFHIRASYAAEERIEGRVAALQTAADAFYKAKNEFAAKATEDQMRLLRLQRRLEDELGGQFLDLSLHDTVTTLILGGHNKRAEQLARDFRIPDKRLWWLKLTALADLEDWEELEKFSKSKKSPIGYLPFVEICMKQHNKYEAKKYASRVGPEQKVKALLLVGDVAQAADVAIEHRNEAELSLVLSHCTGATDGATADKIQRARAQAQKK
inactive: [3] -0.035 | [4] -0.009 | [5] 0.041 | [1] 0.011 | [2] 0.005
